Inconclusive results are not listed. Where a call stands in place of a potency, no number is given. Active and inactive are the calls of the source. The call rests on the fitted dose curve; in most records, active means well fitted inhibition curve with a large enough effect; inconclusive means small, poorly fitted or top-dose-only effect; inactive means no such curve, though single readings can be large or run the other way.
Biological target: Luciferin 4-monooxygenase (Photinus pyralis) (UniProt P08659)
Test: Confirmatory firefly luciferase (FLuc) qHTS assay for identification of artifact compounds
Summary of the method: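 Compounds mixed 15 min with 10 uM luciferin/10 uM ATP, then 10 nM firefly luciferase added for 5 min at pH 7.6. Luminescence percent inhibition, scaled to no-enzyme and DMSO controls, fitted to Hill equation.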

Row | SMILES | Potency
1 | CCCCN(CCCC)C(=O)c1cc2c(=O)n3ccccc3nc2s1 | inactive
2 | O=C(Nc1nnc(-c2ccccc2)s1)c1ccc(S(=O)(=O)N2CCCC2)cc1 | inactive
3 | Cc1cccc(CSc2nc3cc(C(=O)NC4CCCC4)ccc3c(=O)n2Cc2ccccc2)c1 | inactive
4 | CCC(CC)c1nn2c(=O)cc(COc3ccc(NC(=O)c4ccccc4C)cc3)nc2s1 | inactive
5 | O=C(Nc1ccc(Br)cc1)c1cc(-c2cccs2)nc2ccccc12 | inactive
6 | Cc1ccc(NC(=O)c2sc3ncn(Cc4cccc(F)c4)c(=O)c3c2C)c(Br)c1 | inactive
7 | COc1ccc(Cn2c(CNS(=O)(=O)c3ccc(Cl)s3)nc3cccnc32)cc1 | inactive
8 | O=C=Nc1ccc(Cc2ccc(N=C=O)cc2)cc1 | inactive
9 | O=C1CCc2cc([S+](=O)([O-])NC3CCOCC3)ccc2N1 | inactive
10 | Nc1ncnc2c1ncn2[C@@H]1O[C@H](COP(=O)(O)OP(=O)(O)OC[C@H]2OC(O)[C@H](O)[C@@H]2O)[C@@H](O)[C@H]1O (some centres not stated) | inactive
11 | Cc1ccc(Nc2c(-c3ccsc3)nc3cccc(C)n23)cc1 | inactive
12 | O=C(Nc1ccc(F)cc1F)c1ccc(-n2cnnc2)cc1 | inactive
13 | COc1ccc(OC(=O)c2nc(SCc3ccccc3C)ncc2Cl)cc1 | inactive
14 | O=C1Nc2ccccc2/C1=C\c1ccc(O)cc1 | inactive
15 | Cc1ccc(CNS(=O)(=O)c2ccc(-c3cc(C(F)(F)F)on3)s2)cc1 | inactive
16 | COc1cc(C2C(C(=O)Nc3ccc(Cl)cc3)=C(C)Nc3nc(SC)nn32)cc(OC)c1OC (configuration not stated) | inactive
17 | COc1ccc(-c2nnc3n2N=C(c2cc(OC)ccc2OC)CS3)c(OC)c1 | inactive
